Compound activity: PubChem, National Center for Advancing Translational Sciences (NCATS)
SW480 rereplic: DNA re-replication induction in SW480 cells. actives 1.8% (n = 340,000). Potency, µM (top dose mostly 46.1 µM), actives largely listed as activators. SW480 DNA re-replication, Hoechst DNA content imaging, 48 h; note: nearly all actives have a fitted effect of over 55% in size
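Treated cells incubate 48 hr (37 C, 5% CO2), are stained 40 min with Hoechst, and nuclear fluorescence is enumerated; a rise in nuclei with high DNA signal marks re-replication.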
HT1080 IDH1KD tx: toxicity to HT-1080 IDH1 knockdown cells (counter line); Potency, µM (series often up to 46.1 µM), actives largely listed as cytotoxic; HT-1080 IDH1 knockdown viability, ATP luminescence, 48 h; actives 2% (n = 360,000); AID 686971
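Using the IDH1-knockdown HT-1080 line run in the same batch and compound series as the NT line, viability after 48 h at 37 °C was determined by CellTiter-Glo luminescence and expressed as % activity.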
KB-V1 MDR tox: KB-V1 MDR subline cytotoxicity; KB-V1 MDR cells viability, CellTiter-Glo, 72 h; Potency, µM (series often up to 46.1 µM), hits mostly cytotoxic; actives 3.4% (n = 400,000); AID 1347076; note: nearly all actives have a fitted effect of over 60% in size
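Drug-selected KB-V1 cells, grown in DMEM lacking phenol red with 10% FBS, receive compound titrations; after three days at 37 degrees C, surviving cell ATP is quantified by CellTiter-Glo luminescence and responses normalized and curve-fitted.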
MCF10A rerep: induces DNA re-replication in MCF 10a normal breast cells; MCF 10A DNA re-replication, Hoechst nuclear intensity, 48 h; actives 2.9% (n = 350,000); Potency, µM (titrated, usually from 46.1 µM), usual class: activators; AID 624296; note: nearly all actives have a fitted effect of over 50% in size
KB-3-1 tox: kills parental KB-3-1 adenocarcinoma cells. KB-3-1 viability, CellTiter-Glo ATP luminescence, 72 h. Potency, µM (series often up to 46.1 µM), most hits filed as cytotoxic. actives 1.4% (n = 400,000); note: nearly all actives have a fitted effect of over 60% in size
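Using CellTiter-Glo luminescence, growth of non-resistant KB-3-1 adenocarcinoma cells is assessed 72 h after pin-tool compound addition at 37 °C. Normalized responses across the concentration series yield fitted curves.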
HT1080NT lethal: kills 2HG-producing HT-1080-NT fibrosarcoma cells. AID 686970. actives 1.6% (n = 360,000). Potency, µM (titrated, usually from 46.1 µM), hits mostly cytotoxic. HT-1080-NT fibrosarcoma viability, CellTiter-Glo ATP luminescence, 48 h;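 note: NT is the 2HG producing partner of a matched IDH1 knockdown line; nearly all actives have a fitted effect of over 55% in size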
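Compounds were tested in concentration-response format on HT-1080-NT cells for 48 hours at 37 degrees C. Cell viability came from CellTiter-Glo luminescence; curves were classified by r2, response magnitude and activity.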
A number is an active result; i = inactive; ? = inconclusive; nt = not tested or not shown; [ ] = remark or other dose. The list is not random: actives were taken first. Their share in the collection is about 7.9%. Calls come from the whole dose curve; as a rule, active = well fitted curve in the direction sought with a large enough effect; inconclusive = small, poorly fitted or top-dose-only effect, or another doubt; inactive = no such curve, though single readings can be large; an effect the other way counts as inactive or inconclusive.

SMILES	SW480 rereplic	HT1080 IDH1KD tx	KB-V1 MDR tox	MCF10A rerep	KB-3-1 tox	HT1080NT lethal
Cc1c(Cl)cccc1Nc1ccccc1C(=O)O	i	i	i	?	i	i
COc1ccc(OC)c(Nc2nc3ccc(C)cc3n3cnnc23)c1	i	i	i	18µM	i	i
O=C(OCC(=O)N1CCCCCC1)c1ccc([N+](=O)[O-])cc1Cl	i	i	i	0.82µM	i	i
N=C1SCC(=O)N1c1ncc(Cc2cccc(Cl)c2)s1	?	i	?	12µM	i	i
N#CC1C=Cc2ccccc2N1C(=O)c1ccccc1 (stereo unspecified)	i	?	i	i	i	i
O=C(N[C@@H](Cc1ccccc1)C(=O)N1CCN(S(=O)(=O)c2ccccc2F)CC1)c1ccco1	i	i	i	i	i	i
COC(=O)c1sc2nc(C)cc(C)c2c1N	i	i	i	i	i	i
CCc1nn(CCCC(=O)NCc2ccc(OC(C)C)cc2)c(=O)c2cc3occc3n12	?	10µM	?	?	7.3µM	12µM
C[n+]1ccccc1/C=N/O	i	i	i	i	i	i
CCOC(=O)/C=C/C(=O)Nc1cccc([N+](=O)[O-])c1	nt	i	i	3.7µM	?	?
COc1ccccc1CCC(=O)Oc1ccc(C#N)cc1OC	i	i	i	i	i	i
Cc1ccc(C)c(N2CCN(C(=O)Cn3ncc4ccsc4c3=O)CC2)c1	nt	nt	4.11µM	nt	16.4µM	nt
Nn1cnnc1N/N=C/c1cc(Br)cc(Br)c1O	?	?	2.3µM	?	?	i
COc1ccc(OCCn2cc(C(=O)c3ccco3)c3ccccc32)cc1	nt	nt	?	nt	i	nt
CCc1nnc(NC(=O)c2nc(S(=O)(=O)Cc3cccc(C)c3)ncc2Cl)s1	5.8µM	10µM	?	?	21µM	23µM
Cc1cccc(COCC(Cc2ccccc2)N2CCN(C(=O)c3cccc(Cl)c3)CCC2=O)c1 (stereo unspecified)	?	i	i	i	i	i
CC(C)(C)c1ccc(NC(=O)CON=C(N)c2ccccc2)cc1	0.29µM	i	i	i	i	i
CN1CCN(CCCNC(=O)c2ccc(/C=C3\Oc4ccccc4N(Cc4ccccc4F)C3=O)cc2)CC1	6.51µM	i	i	9.2µM	i	i
CCn1c(SCC(=O)N/N=C/c2ccc(OC)c(OC)c2)nc2ccccc21	i	i	i	i	i	i
CCCOc1ccccc1C1CC(=O)NC(C)=C1C(=O)OCC(C)C (stereo unspecified)	i	?	?	i	i	i
Cn1c(C(=O)N2CCN(c3cccc(C(F)(F)F)c3)CC2)cc2sccc21	23µM	?	i	?	i	i
Cc1ccc(-c2nnn(CC(=O)N(CC(=O)NC3CCCC3)c3ccc(F)c(Cl)c3)n2)o1	i[9.22 µM]	16.4µM	?	i	?	?
O=C(/C=C/c1ccc(Br)o1)NC(c1ccccc1)c1ccccc1	i	i	23µM	i	i	i
COc1ccc(OC)c(NS(=O)(=O)c2ccc(SC)cc2)c1	13µM	?	4.1µM	13µM	7.3µM	?
COc1ccc(OC)c(/C=C/C(=O)c2ccc3c(c2)OCCO3)c1	i	?	?	21µM	?	?
SMILES	SW480 rereplic	HT1080 IDH1KD tx	KB-V1 MDR tox	MCF10A rerep	KB-3-1 tox	HT1080NT lethal
CCc1ccc(-c2cc3c(=O)n(CC(=O)N4CCCC4)nc(C)n3n2)cc1	i	i	i	?	i	i
CCOC(=O)/C=C/C(=O)OCC(=O)Nc1cccc(Cl)c1Cl	i	i	?	?	i	i
CCOC(=O)N1CCN(C(C(=O)NC2CCCC2)c2cccc(OC)c2OC)CC1 (stereo unspecified)	nt	i	?	nt	i	i
CN(CC(=O)Nc1cccc(F)c1)C(=O)c1cccc2ccccc12	i	i	18µM	i	i	i
O=C1OCCC1Sc1nnc2c(n1)[nH]c1ccccc12 (stereo unspecified)	nt	i	nt	nt	nt	i
COc1ccc(CCNc2cc(C)nc3c(-c4ccccc4)c(C)nn23)cc1OC	i	i	8.2µM	i	i	i
O=C(Nc1cnn(Cc2ccc(Cl)cc2Cl)c1)c1noc2c1CCc1ccccc1-2	nt	nt	i	nt	i	nt
Nc1c(S(=O)(=O)O)cc(Nc2ccc(Nc3nc(Cl)nc(Nc4ccc(S(=O)(=O)O)cc4)n3)c(S(=O)(=O)O)c2)c2c1C(=O)c1ccccc1C2=O	nt	nt	i	nt	i	nt
O=C(CNC(=O)c1cccs1)c1ccc(F)cc1	?	i	i	23µM	i	i
O=[N+]([O-])c1ccc2[nH]c(=S)[nH]c2c1	i	i	i	i	i	i
